A1 inh = inhibitors of A1 | 0.51% of 21,000 active | MEF A1-2A-BIM cells, caspase-Glo luminescence, 3 h; percent of clofoctol signal, DMSO as zero | caspase activation, % (no concentration beside the values);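 active means most replicate scores above 10, or exactly half above 10 with mean activity above 10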;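 further: effector caspase 3 and 7 activity cleaving a DEVD luciferin substrate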
Each line names hits and unclear results; the compound was inactive in the other large screens. This is one part of a sample in which hits are shown more often than they occur.

CCN(CC)CCc1c(C)c2ccc(O)cc2oc1=O	none
O=C(c1cnn(-c2ccccc2)c1-n1cccc1)N1CCC2(CC1)OCCO2	none
O=[P+](c1ccccc1)c1ccccc1	none
CCSc1nc2ccccc2c(=O)n1-c1cccc(OC)c1	none
CN[C@@H]1C[C@@]2(C)O[C@@H]([C@@H]1OC)n1c3ccccc3c3c4c(c5c6ccccc6n2c5c31)C(=O)NC4	A1 inh 83.8
N#CC(c1ccccc1)c1ccccc1	none
COc1cc2c(c(OC)c1OC)-c1cc3c(cc1[C@H](OC(C)=O)[C@H]1COC(=O)[C@@H]1C2)OCO3	none
C=C1[C@@H](C)[C@H]2[C@H](Cc3ccccc3)NC(=O)[C@]23OC(=O)/C=C\[C@H](O)CCC[C@@H](C)C/C=C/[C@H]3[C@@H]1O	A1 inh 29.7
CCN1C[C@]2(C)CC[C@H](OC)[C@@]34C2[C@H](O)C([C@@H]13)[C@@]1(OC)C[C@H](OC)[C@H]2C[C@@H]4[C@@H]1[C@H]2O	none
O=C(c1ccc2nc(N3CCCCC3)sc2c1)N1CCC2(CC1)OCCO2	none
CC1=CC2/C=C(\C)CCC(O)C(O)/C=C/C(=O)C23C(=O)NC(CC(C)C)C3C1C (configuration not stated)	A1 inh 77.1
Cc1ccc(NC(=O)c2cccc(OC(=O)N(C)c3ccccc3)c2)cc1C	none
N#CC1(P(=S)(c2ccccc2)c2ccccc2)CCCC1	none
CCCCc1nc2ccccc2c(=O)n1-c1ccc(C)cc1	none
NC1=C(C(=O)OCc2ccccc2)C2(C(=O)Nc3ccc(Br)cc32)C2=C(O1)C(=O)CCC2 (configuration not stated)	none
CC(=O)OC1CCC2(C)C(=CCC3C4CCC(=O)C4(C)CCC32)C1 (configuration not stated)	none
Cc1ccc2[nH]cc(CC(C)N)c2c1 (configuration not stated)	none
C/C=C(/C)C(=O)O[C@H]1C(C)=C2[C@H]([C@@H]1OC(=O)CCCCC)[C@@](C)(OC(C)=O)C[C@H](OC(=O)CCC)[C@@]1(O)[C@H]2OC(=O)[C@@]1(C)O	none
CCc1ccc(NC2=NCCS2)cc1	none
CC1(C)C(C(=O)Nc2ccc(S(=O)(=O)c3ccc(NC(=O)C4C(C)(C)C4(C)C)cc3)cc2)C1(C)C	none
CCn1cnc2c(Nc3cccc(Cl)c3)nc(N[C@@H]3CCCC[C@@H]3N)nc21	A1 inh 26.1
CC(C)(C)c1cc(C=C(C#N)C#N)cc(Br)c1O	none
CC(C)Sc1nnc(OC(=O)N(C)C)n1-c1cccc(C(F)(F)F)c1	none
CCc1ccc(CN2CCN(Cc3ccc(CC)cc3)CC2)cc1	none
CO[C@H]1[C@H](O)[C@H](O[C@H]2CC[C@]3(C)C4CC[C@]5(C)C(C6=CC(=O)OC6)CC[C@]5(O)C4CC[C@@H]3C2)O[C@@H](C)[C@@H]1O (some centres not stated)	none
CCC(C)(O)C(=O)O[C@H]1C(=O)O[C@@H]2C[C@H]3C(C)=CC(=O)[C@@H](O)[C@]3(C)[C@H]3[C@@]4(O)OC[C@]32[C@@H]1[C@@H](C)[C@H]4O (some centres not stated)	none
Cc1ccc(S(=O)(=O)N2CCCCC2)cc1C(=O)Oc1cccc2cccnc12	none
CC(=O)OC[C@]12CCC(C)=C[C@H]1O[C@@H]1[C@H](O)[C@@H](OC(C)=O)[C@@]2(C)[C@]12CO2	A1 inh 15.8
CC(=O)OC[C@]12C[C@H](O)C(C)=C[C@H]1O[C@@H]1[C@H](O)[C@@H](OC(C)=O)[C@@]2(C)[C@]12CO2	A1 inh 13.3
C=CC1CN2CCC3(C(=O)Nc4ccccc43)C2CC1/C(=C/OC)C(=O)OC (configuration not stated)	none
CC1=CC2OC3[C@H](O)C[C@@](C)([C@]34CO4)[C@@]2(CO)[C@H](O)C1=O (some centres not stated)	none
Brc1cccc(CN2CCN(Cc3cccc(Br)c3)CC2)c1	none
Cc1[nH]c2ccccc2c1CCNCC(C)(C)C	none
CC(/C=C/[C@@]1(C)[C@H](C)CCC(=O)[C@@H]1C)=C\Cc1c(O)c(Cl)c(C)c(C=O)c1O	none
O=C1NC(=O)C(=Cc2cn(Cc3ccccc3)c3ccccc23)C(=O)N1	A1 inh 32.8
CC(C)N(C(=O)SCC(Cl)=C(Cl)Cl)C(C)C	none
CC1(C)C(=O)C=C[C@@]2(C)C1C(=O)C(=O)[C@]1(C)C2CC[C@@]2(C)[C@H](c3ccoc3)C[C@H]3O[C@]321 (some centres not stated)	none
C/C=C\C(=O)O[C@@H]1C[C@H]2O[C@@H]3C=C(C)C(=O)C[C@]3(C)[C@]1(C)[C@]21CO1	A1 inh 10.9
Cc1nc(-c2ccccc2)nc(OC(=O)N(C)C)c1Oc1cccc(C(F)(F)F)c1	none
COCc1cc(OC(=O)N(C)C)nc(COc2ccc(Cl)cc2)n1	none
